From PubChem BioAssay (Tox21)
“And” between values parts separate entries of the source, which are not always exact repeats. Equal values may be shown once. Results filed as inconclusive are left out. Some compounds were tested as several samples or in several runs, with calls that do not always agree. The source made the active and inactive calls. Unless noted, the call rests on the fitted dose curve; in most records, active means well fitted curve in the direction sought with a large enough effect in the repeat runs; inconclusive means weak or mixed curves; inactive means no such curve, though single readings can be large; an effect the other way counts as inactive or inconclusive.

Columns and labels:
[1] = qHTS assay for small molecule agonists of the p53 signaling pathway (AID 651631; calls by dose curve; further: nearly all actives have a fitted effect of over 15% in size; further: potency means the concentration at half of the fitted maximal effect)
Method in brief: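 p53RE-bla HCT-116 cells; compounds 16 h, 37 °C; LiveBLAzer B/G FRET substrate 2 h RT; fluorescence intensity read-out, qHTS format.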

[2] = qHTS assay for small molecules that induce genotoxicity in human embryonic kidney cells expressing luciferase-tagged ATAD5 (AID 651632); further: nearly all actives have a fitted effect of over 15% in size
Method in brief: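 HEK293T cells carrying luciferase-tagged ATAD5 were given compound or DMSO vehicle and incubated 16 hr at 37C, 5% CO2. Luciferase activity was read after 30 min at room temperature with Amplite; a rise signals genotoxic stress.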

[3] = qHTS assay for small molecule agonists of the p53 signaling pathway - cell viability (AID 651633; calls by dose curve;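 further: p53RE-bla HCT reporter cells with a stable beta-lactamase p53 reporter; series mostly up to about 83 µM; nearly all actives have a fitted effect of over 30% in size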)
Method in brief: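 p53RE-bla cells, seeded at 4,000 per well and rested 5 h at 37 C/5% CO2, received compounds in DMSO for 16 h at 37 C. CellTiter-Glo was then added, and luminescence was read after 30 min at room temperature to gauge cytotoxicity.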

[4] = qHTS assay for small molecules that induce genotoxicity in human embryonic kidney cells expressing luciferase-tagged ATAD5 - cell viability (AID 651634; calls by dose curve; further: nearly all actives have a fitted effect of over 25% in size)
Method in brief: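 HEK293T cells carrying luciferase-tagged ATAD5, 2,000 cells/well, exposed to compound for 15.5 hr at 37C. Viability read as live-cell protease activity by CellTiter-Fluor fluorescence after 30 min at 37C.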

[5] = qHTS assay for small molecule disruptors of the mitochondrial membrane potential - cell viability (AID 720634; calls by dose curve; further: nearly all actives have a fitted effect of over 20% in size; further: potency means the concentration at half of the fitted maximal effect)
Method in brief: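 HepG2 cells, 2,000 per well, attached overnight, then treated 1 hr at 37 C, 5% CO2. Viability read as ATP by CellTiter-Glo luminescence after 30 min at room temperature. Read in the same wells as the m-MPI membrane-potential dye assay.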

[6] = qHTS assay for small molecule disruptors of the mitochondrial membrane potential (AID 720635); further: potency means the concentration at half of the fitted maximal effect
Method in brief: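 HepG2 cells (2,000/well) attached overnight at 37C, then took compound for 1 hr at 37C, 5% CO2. Mito-MPS dye was added for 30 min; fluorescence was read at 490/535 nm (monomers) and 540/590 nm (aggregates).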

[7] = qHTS assay to test for compound auto fluorescence at 590 nm (red) in HepG2 cells (AID 720674)
Method in brief: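 Intrinsic compound fluorescence in the red window (Ex/Em 540/590 nm) is measured in attached HepG2 cells exposed for 1 hr, DMSO vehicle as baseline, benchmarked to Rose Bengal sodium.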

[8] = qHTS assay to test for compound auto fluorescence at 535 nm (green) in HepG2 cells (AID 720675)
[9] = qHTS assay to test for compound auto fluorescence at 460 nm (blue) in HEK293 cells (AID 720678)
Method in brief: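 Cells were seeded and left to adhere for 4-5 hr at 37C. Compounds were then pin-transferred. After an overnight incubation at 37C under 5% CO2, intrinsic fluorescence at 405/460 nm was measured and referenced to triamterene.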

[10] = qHTS assay to test for compound auto fluorescence at 590 nm (red) in HEK293 cells (AID 720679)
Method in brief: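 Each well held 2,000 HEK293 cells in medium containing 10% dialyzed FBS. Following 4-5 hr attachment at 37C, 23 nL test compound or DMSO was added; plates sat overnight, and red fluorescence (540/590nm) was recorded.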

[11] = qHTS assay to test for compound auto fluorescence at 460 nm (blue) in HEK293 cell free culture (AID 720681)
Method in brief: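 Test compounds were pinned into cell-free culture medium (DMEM with 10% FBS) and fluorescence was read directly at Ex/Em 405/460 nm. Signals were expressed as fluorescence equivalents of triamterene, with DMSO vehicle as control.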

[12] = qHTS assay to test for compound auto fluorescence at 535 nm (green) in HEK293 cell free culture (AID 720682)
Method in brief: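 Cell-free medium (DMEM, 10% FBS) receives compound or DMSO by pintool. Plate read directly at Ex 485/Em 535 nm. Signal converted to fluorescein equivalency.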

[13] = qHTS assay to test for compound auto fluorescence at 590 nm (red) in HEK293 cell free culture (AID 720683)
Method in brief: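 Tox21 10K library compounds were pinned into cell-free DMEM with 10% FBS and fluorescence was read at excitation 540 nm. Activity is expressed as Rose Bengal sodium equivalency.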

[14] = qHTS assay to test for compound auto fluorescence at 590 nm (red) in HepG2 cell free culture (AID 720684)
Method in brief: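 Red fluorescence (540 nm excitation, 590 nm emission) was measured after compound transfer into cell-free MEM supplemented with 10% FBS. Values are equivalencies against Rose Bengal sodium.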

[15] = qHTS assay to test for compound auto fluorescence at 460 nm (blue) in HepG2 cell free culture (AID 720685)
Method in brief: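 Compound (23 nL) or DMSO pinned into cell-free MEM with 10% FBS; blue fluorescence read at 405/460 nm excitation/emission, expressed as auto-fluorescence equivalency to triamterene.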

[16] = qHTS assay to test for compound auto fluorescence at 535 nm (green) in HepG2 cell free culture (AID 720686)
[17] = qHTS assay to test for compound auto fluorescence at 460 nm (blue) in HepG2 cells (AID 720687)
Method in brief: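 Cells (2,000/well in MEM with 10% FBS) attached overnight at 37 C, then were exposed to compound or DMSO for 1 hr at 37 C, 5% CO2. Fluorescence read at Ex/Em 405/460 nm, expressed as triamterene-equivalent signal.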

[18] = target: Glucocorticoid receptor (Homo sapiens) (UniProt P04150); assay: qHTS assay to identify small molecule agonists of the glucocorticoid receptor (GR) signaling pathway (AID 720691; active means well fitted activation curve with a large enough effect in the signal ratio in the repeat runs, not every such curve was filed as active; the % refers to the signal ratio)
Chain of Glucocorticoid receptor (Homo sapiens) (P04150 whole entry, looked up): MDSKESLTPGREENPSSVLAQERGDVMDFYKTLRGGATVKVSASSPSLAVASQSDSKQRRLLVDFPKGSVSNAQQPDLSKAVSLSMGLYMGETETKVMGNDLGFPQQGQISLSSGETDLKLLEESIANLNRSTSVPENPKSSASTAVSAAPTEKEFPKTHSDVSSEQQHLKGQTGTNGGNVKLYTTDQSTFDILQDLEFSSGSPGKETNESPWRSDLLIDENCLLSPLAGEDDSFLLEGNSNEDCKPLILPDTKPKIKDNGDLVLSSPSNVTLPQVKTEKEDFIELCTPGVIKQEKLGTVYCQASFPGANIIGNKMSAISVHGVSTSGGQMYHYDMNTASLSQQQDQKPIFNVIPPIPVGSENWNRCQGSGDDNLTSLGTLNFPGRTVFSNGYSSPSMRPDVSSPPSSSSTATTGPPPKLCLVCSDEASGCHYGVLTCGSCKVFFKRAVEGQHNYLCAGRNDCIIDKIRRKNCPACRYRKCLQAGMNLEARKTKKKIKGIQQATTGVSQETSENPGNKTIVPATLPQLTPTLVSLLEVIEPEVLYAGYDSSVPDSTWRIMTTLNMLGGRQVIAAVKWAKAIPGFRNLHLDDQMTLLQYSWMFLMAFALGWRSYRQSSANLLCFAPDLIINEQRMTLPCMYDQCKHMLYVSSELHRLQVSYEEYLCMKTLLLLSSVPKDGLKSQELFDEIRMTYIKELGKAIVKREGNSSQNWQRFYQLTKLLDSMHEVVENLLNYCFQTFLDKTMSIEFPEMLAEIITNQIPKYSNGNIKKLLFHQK
Method in brief: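 GR-bla HeLa cells carrying a GRE-driven beta-lactamase reporter, exposed to compounds for 18 h at 37 C. Reporter activation read as fluorescence after 2 h with LiveBLAzer B/G FRET substrate at room temperature.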

[19] = target: Glucocorticoid receptor (Homo sapiens) (UniProt P04150); assay: qHTS assay to identify small molecule antagonists of the glucocorticoid receptor (GR) signaling pathway (AID 720692; active means well fitted inhibition curve with a large enough effect in the signal ratio in the repeat runs, not every such curve was filed as active; the % refers to the signal ratio)
Method in brief: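 GR-bla HeLa cells carrying a GRE-driven beta-lactamase reporter received compound after 4 h plating, then dexamethasone (5 nM final). After 18 h at 37C, the FRET substrate was loaded for 2 h at room temperature and fluorescence read.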

[20] = qHTS assay to test for compound auto fluorescence at 535 nm (green) in HEK293 cells (AID 720680)

Measured: Potency

C=C(C)C(=O)OCC1CO1 (stereo not drawn)
not listed: [20]
inactive: all other assays above

CCOc1cc(Oc2ccc(C(F)(F)F)cc2Cl)ccc1[N+](=O)[O-]
active: [5] 19.5 µM | [6] 17.4 µM and 24.3 µM
not listed: [9] | [10]
inactive: all other assays above

N#CCCCl
not listed: [9]
inactive: all other assays above

CCN(CC)C(=O)/C(Cl)=C(\C)OP(=O)(OC)OC
not listed: [10] | [20]
inactive: all other assays above

NNC(N)=S
63.5 µM (active) and inactive: [6]
not listed: [9] | [17]
inactive: all other assays above

NNC(=S)NN
not listed: [18] | [19] | [20]
inactive: all other assays above

NCc1cccnc1
not listed: [10] | [18] | [19]
inactive: all other assays above

CCCCCCCCCCCOC(=O)c1ccccc1C(=O)OCCCCCCCCCCC
not listed: [10]
inactive: all other assays above

CCCCNC(=O)n1c(NC(=O)OC)nc2ccccc21
active: [1] 13.6 µM and 15.4 µM
not listed: [7] | [10] | [17]
inactive: all other assays above

COP(=S)(OC)Oc1cc(Cl)c(Cl)cc1Cl
active: [6] 11.9 µM and 29.8 µM and 7.64 µM
not listed: [9] | [17] | [20]
inactive: all other assays above

O=Cc1ccco1
not listed: [7] | [17] | [18] | [19]
inactive: all other assays above

C=CCN(CC=C)C(=O)C(Cl)Cl
not listed: [7]
inactive: all other assays above

Oc1cc(Cl)ccc1Cl
active: [6] 28.1 µM and 27.3 µM
not listed: [10] | [17]
inactive: all other assays above

CCOc1cc(C=O)ccc1O
not listed: [17] | [20]
inactive: all other assays above

Nc1ccc(Cl)c(Cl)c1
not listed: [18] | [19]
inactive: all other assays above
